# Test results published in PubChem BioAssay (NCI).
# The panel holds about 79,000 compounds, 15% with a hit somewhere; the sample as a whole holds those more often. Unmarked numbers belong to inactive results. Active and inactive are the calls of the source. No stated cut-off is given here; in the data, active means growth inhibition above about 70%; inactive means the rest.
# Tests used:
# [1] = NCI Yeast Anticancer Drug Screen. Data for the rad52 strain (AID 147);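 further: 0% = growth of vehicle-treated control cultures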; settings: S. cerevisiae rad52 mutant growth inhibition, stronger effect = higher value
# Outline: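 Genetically altered yeast (DNA damage repair defect) treated with compound; inhibition calculated relative to vehicle.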
# [2] = NCI Yeast Anticancer Drug Screen. Data for the wt1 strain (AID 149);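 further: 0% = growth of vehicle-treated wt1 cultures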; settings: S. cerevisiae wt1 strain (SPY 50644) growth inhibition, stronger effect = higher value
# Outline: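 Each compound is tested on wt1 yeast and the loss of growth versus vehicle gives the inhibition value.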
# [3] = NCI Yeast Anticancer Drug Screen. Data for the rad50EPP+ strain (AID 151);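 further: 0% = growth of vehicle-treated control cultures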; settings: S. cerevisiae rad50 mutant strain, stronger effect = higher value
# Outline: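 Strain rad50EPP+; compound exposure; % growth inhibition vs vehicle.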
# [4] = NCI Yeast Anticancer Drug Screen. Data for the mgt1 strain (AID 153); settings: S. cerevisiae mgt1 mutant growth inhibition, stronger effect = higher value
# Outline: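 Read-out: yeast growth inhibition vs vehicle control. Strain mgt1, drawn from a panel altered in DNA damage repair or cell cycle control.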
# [5] = NCI Yeast Anticancer Drug Screen. Data for the rad50 strain (AID 155);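 further: 0% = growth of vehicle-only cultures of the same strain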; settings: S. cerevisiae rad50 strain growth inhibition, stronger effect = higher value
# Outline: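 Vehicle-treated cultures provide the reference for the growth inhibition reported for compound-exposed, repair-deficient yeast.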
# [6] = NCI Yeast Anticancer Drug Screen. Data for the mec2-1 strain (AID 157); settings: S. cerevisiae mec2-1 strain, stronger effect = higher value
# Outline: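 Cells of the genetically defined mec2-1 yeast strain are incubated with test compound. Inhibition of growth is calculated against vehicle-treated controls.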
# [7] = NCI Yeast Anticancer Drug Screen. Data for the rad14 strain (AID 159);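 further: 0% = growth of vehicle-treated control cultures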; settings: S. cerevisiae rad14 strain growth inhibition, stronger effect = higher value
# Outline: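 Inhibition of growth is reported for a repair-deficient yeast mutant following compound treatment, calculated relative to cultures that received vehicle.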
# [8] = NCI Yeast Anticancer Drug Screen. Data for the sgs1 mgt1 strain (AID 161);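 further: 0% = growth of cultures given vehicle only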; settings: S. cerevisiae sgs1 mgt1 strain, stronger effect = higher value
# Outline: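 Test agents were incubated with a DNA-repair-mutant yeast strain. Growth was then read and compared against vehicle-treated controls.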
# [9] = NCI Yeast Anticancer Drug Screen. Data for the CLN2oe strain (AID 163);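 further: 0% = growth of vehicle-only control cultures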; settings: S. cerevisiae CLN2oe strain, stronger effect = higher value
# Outline: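 Strain altered in cell-cycle control, incubated with compound; growth compared to solvent-treated controls.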
# [10] = NCI Yeast Anticancer Drug Screen. Data for the cln2 rad14 strain (AID 165);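 further: 0% = growth equal to vehicle treated cultures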; settings: S. cerevisiae cln2 rad14 strain, stronger effect = higher value
# Outline: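 The screen exposed genetically defined yeast (cln2 rad14) to test compounds and scored growth inhibition relative to vehicle-treated controls.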
# [11] = NCI Yeast Anticancer Drug Screen. Data for the bub3 strain (AID 167); settings: S. cerevisiae bub3 mutant strain, stronger effect = higher value
# Outline: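 Mutant yeast screening strain plus compound; vehicle-treated cultures serve as the 0% inhibition reference.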
# [12] = NCI Yeast Anticancer Drug Screen. Data for the mlh1 strain (AID 171);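 further: 0% = growth of vehicle-treated control cultures of the same strain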; settings: S. cerevisiae mlh1 strain growth inhibition, stronger effect = higher value
# Outline: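 Yeast screen: mutant strain plus compound, growth scored against vehicle control wells.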
# [13] = NCI Yeast Anticancer Drug Screen. Data for the sgs1 strain (AID 173);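 further: 0% = growth of vehicle-only control cultures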; settings: S. cerevisiae sgs1 mutant, stronger effect = higher value
# Outline: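 Inhibition of yeast growth served as the measure. The mutant strain was treated with each compound, and growth was normalised to cultures receiving vehicle alone.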
# [14] = NCI Yeast Anticancer Drug Screen. Data for the mlh1 rad18 strain (AID 175); settings: S. cerevisiae mlh1 rad18 strain growth inhibition, stronger effect = higher value
# Outline: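 Compound-treated yeast growth, normalised to vehicle controls. Strain bears defined DNA repair mutations.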
# [15] = NCI Yeast Anticancer Drug Screen. Data for the rad18 strain (AID 177); settings: S. cerevisiae rad18 mutant growth inhibition, stronger effect = higher value
# Outline: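 Inhibition values reflect reduced yeast growth compared with vehicle-treated controls, using a strain engineered with a DNA damage repair defect.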
# [16] = at 5.0 µM (retest, dose inferred, filed as 0.5)
# [17] = at 50.0 µM (retest, dose inferred, filed as 5.0)
smiles,measurement,setting,value
CCN(CC)CCBr,growth inhibition,[1]; at 1.2 µM,1%
same,growth inhibition,[1]; at 3.7 µM,4%
same,growth inhibition,[1]; at 11.0 µM,12%
same,growth inhibition,[1]; at 33.0 µM,43%
same,growth inhibition,[1]; at 100.0 µM,82% (active)
same,growth inhibition,[2]; at 1.2 µM,-1%
same,growth inhibition,[2]; at 3.7 µM,1%
same,growth inhibition,[2]; at 11.0 µM,-6%
same,growth inhibition,[2]; at 33.0 µM,-4%
same,growth inhibition,[2]; at 100.0 µM,-8%
same,growth inhibition,[3]; at 1.2 µM,2%
same,growth inhibition,[3]; at 3.7 µM,6%
same,growth inhibition,[3]; at 11.0 µM,27%
same,growth inhibition,[3]; at 33.0 µM,68%
same,growth inhibition,[3]; at 100.0 µM,92% (active)
same,growth inhibition,[4]; at 1.2 µM,-2%
same,growth inhibition,[4]; at 3.7 µM,0%
same,growth inhibition,[4]; at 11.0 µM,-1%
same,growth inhibition,[4]; at 33.0 µM,-1%
same,growth inhibition,[4]; at 100.0 µM,-2%
same,growth inhibition,[5]; at 1.2 µM,0%
same,growth inhibition,[5]; at 3.7 µM,-38%
same,growth inhibition,[5]; [16],9%
same,growth inhibition,[5]; at 11.0 µM,13%
same,growth inhibition,[5]; at 33.0 µM,53%
same,growth inhibition,[5]; [17],65%
same,growth inhibition,[5]; at 50.0 µM,70.2% (active)
same,growth inhibition,[5]; at 100.0 µM,89% (active)
same,growth inhibition,[6]; at 1.2 µM,-1%
same,growth inhibition,[6]; at 3.7 µM,0%
same,growth inhibition,[6]; [16],-9%
same,growth inhibition,[6]; at 11.0 µM,3%
same,growth inhibition,[6]; at 33.0 µM,1%
same,growth inhibition,[6]; [17],7%
same,growth inhibition,[6]; at 50.0 µM,-12.4%
same,growth inhibition,[6]; at 100.0 µM,28%
same,growth inhibition,[7]; at 1.2 µM,-1%
same,growth inhibition,[7]; at 3.7 µM,-1%
same,growth inhibition,[7]; at 11.0 µM,-1%
same,growth inhibition,[7]; at 33.0 µM,-1%
same,growth inhibition,[7]; at 100.0 µM,7%
same,growth inhibition,[8]; [16],4%
same,growth inhibition,[8]; [17],38%
same,growth inhibition,[8]; at 50.0 µM,37.5%
same,growth inhibition,[9]; at 1.2 µM,0%
same,growth inhibition,[9]; at 3.7 µM,-5%
same,growth inhibition,[9]; at 11.0 µM,-5%
same,growth inhibition,[9]; at 33.0 µM,-7%
same,growth inhibition,[9]; at 100.0 µM,-4%
same,growth inhibition,[10]; [16],-2%
same,growth inhibition,[10]; [17],1%
same,growth inhibition,[10]; at 50.0 µM,1.5%
same,growth inhibition,[11]; at 1.2 µM,0%
same,growth inhibition,[11]; at 3.7 µM,-3%
same,growth inhibition,[11]; [16],-3%
same,growth inhibition,[11]; at 11.0 µM,-7%
same,growth inhibition,[11]; at 33.0 µM,-6%
same,growth inhibition,[11]; [17],-7%
same,growth inhibition,[11]; at 50.0 µM,-11.4%
same,growth inhibition,[11]; at 100.0 µM,-16%
same,growth inhibition,[12]; at 1.2 µM,-1%
same,growth inhibition,[12]; at 3.7 µM,-1%
same,growth inhibition,[12]; at 11.0 µM,-1%
same,growth inhibition,[12]; at 33.0 µM,-2%
same,growth inhibition,[12]; at 100.0 µM,-1%
same,growth inhibition,[13]; at 1.2 µM,0%
same,growth inhibition,[13]; at 3.7 µM,4%
same,growth inhibition,[13]; at 11.0 µM,15%
same,growth inhibition,[13]; at 33.0 µM,42%
same,growth inhibition,[13]; at 100.0 µM,73% (active)
same,growth inhibition,[14]; [16],5%
same,growth inhibition,[14]; [17],15%
same,growth inhibition,[14]; at 50.0 µM,19.9%
same,growth inhibition,[15]; at 1.2 µM,17%
same,growth inhibition,[15]; at 3.7 µM,54%
same,growth inhibition,[15]; at 11.0 µM,86% (active)
same,growth inhibition,[15]; at 33.0 µM,92% (active)
same,growth inhibition,[15]; at 100.0 µM,96% (active)
